# Among all 69,000 compounds or so, about 30 (0.04%) showed an effect of 50% or more. The sample holds strong results, similar compounds and a random draw of the others, so the mix is not that of the screen.
# Target: T1, Histidine--tRNA ligase (Trypanosoma cruzi (strain CL Brener)) (UniProt Q4DA54)
# T1 sequence (whole entry): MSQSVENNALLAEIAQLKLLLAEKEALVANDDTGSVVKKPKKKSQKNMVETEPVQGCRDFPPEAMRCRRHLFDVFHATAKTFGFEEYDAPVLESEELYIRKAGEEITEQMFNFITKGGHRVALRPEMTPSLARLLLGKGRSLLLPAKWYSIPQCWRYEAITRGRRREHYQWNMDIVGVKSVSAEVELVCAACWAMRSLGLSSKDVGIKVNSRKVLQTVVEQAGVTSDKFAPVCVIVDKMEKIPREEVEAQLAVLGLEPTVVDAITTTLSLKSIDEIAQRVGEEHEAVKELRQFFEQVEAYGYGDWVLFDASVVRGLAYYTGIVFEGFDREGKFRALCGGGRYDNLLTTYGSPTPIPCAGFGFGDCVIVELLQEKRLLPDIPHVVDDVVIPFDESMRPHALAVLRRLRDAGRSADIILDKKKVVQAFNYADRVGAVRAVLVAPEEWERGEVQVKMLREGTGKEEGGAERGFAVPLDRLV
# Assay: Trypanosoma cruzi histidyl tRNA synthetase (Tc-HisRS)
# Assay type: functional
# Set-up: scale not given: direction of the effect not stated beside the values
# Conditions: 30 µM
row,Compound,Percent Effect [%]
1,COc1ccc(CN2C[C@H]3CC[C@](O)(c4ccc(C)cn4)[C@H]3C2)c(F)c1,-0.54
2,Cc1ccnc(OC[C@@]23CCO[C@@H]2CCN(c2ncccn2)C3)n1,9.2
3,O=C(c1ccnnc1)N1CC[C@H]2C[C@H](c3ccncn3)O[C@@H]2C1,7.44
4,O=C1C[C@H]2[C@@H](CCN2C(=O)Cc2cccs2)N1CC1CC1,5.83
5,Cn1nc(Cn2ccnc2)c2c1CN(c1ncccn1)C2,2.15
6,CCS(=O)(=O)N1Cc2c(Cn3ccnc3)nn(C)c2C1,2.67
7,COc1cc(N2CC[C@H]3O[C@@H](C(=O)NC4CCCC4)CC[C@H]32)ncn1,0
8,Cn1ccnc1CN1C[C@H]2CN(S(=O)(=O)c3ccccc3)CCN2C1=O,-1.49
9,NCC1Cc2cc(-c3nccc(N4CCC(O)CC4)n3)cc(Cl)c2O1 (stereo unspecified),53.1
10,CC(C)(C)c1nc(CNC2CCCN(c3cccnn3)C2)no1 (stereo unspecified),0.595
11,Cn1nc(Cn2ccnc2)c2c1CN(c1nccs1)C2,66.7
12,COc1ccc(C2CC(=O)Nc3nc(N4CCOCC4)sc32)c(OC)c1 (stereo unspecified),72
13,CCn1ncc(CN2C[C@@H]3CCCN3C[C@@H]2CCSC)c1C,8.99
14,NC(=O)c1ccc(OCC(=O)N2CCCC2c2ccc[nH]2)cc1 (stereo unspecified),9.13
15,COc1ccc(C2CC(=O)Nc3nc(N4CCOCC4)sc32)cc1 (stereo unspecified),-2.48
16,CCN1CCO[C@@H]2CN(C(=O)NCc3ccccc3)CC[C@@H]2C1,1.06
17,COCCN1C[C@@H]2CN(C(=O)[C@H]3CCCO3)C[C@@H]2C1=O,0
18,CC1CCN(c2ccc(C(=O)N3CCCC3c3ccc[nH]3)cn2)CC1 (stereo unspecified),66.8
19,COc1cccc(-c2ncc(CN3CC[C@H]4CC[C@@H](C3)N4)s2)c1,7.88
20,Cc1noc(C)c1CN1CCO[C@H]2CN(Cc3ccc(F)cc3)C[C@H]21,7.2
21,CNC1CCN(C2CCN(c3ccc(-c4ccco4)cc3)CC2)CC1,35.3
22,CC(C)C(=O)N1CC[C@@H]2CN(Cc3ccncc3)S(=O)(=O)[C@@H]2CC1,1.07

row,Compound,Percent Effect [%]
1,CN(C)C(=O)CN1C[C@H]2CCN(C(=O)c3ccccc3)CC[C@H]2S1(=O)=O,4.3
2,CS(=O)(=O)NC[C@]12COC[C@H]1CN(C(=O)C1CCSCC1)C2,-6.35
3,CN(C)C(=O)COC[C@]12COC[C@H]1CN(Cc1ccccc1)C2,4.67
4,Cc1cnc(N2C[C@@H]3[C@@H](C2)OCC(=O)N3C)nc1,7.36
5,COc1cccn(CC(=O)N2CCCC3(CCCO3)CC2)c1=O (stereo unspecified),71.3
6,NC1CCN(C2CCN(c3ccc(-c4ccco4)cc3)CC2)CC1,43.5
7,Cn1cc(CN2CC[C@H]3C[C@H](c4nc(C5CC5)cs4)O[C@@H]3C2)cn1,1.67
8,CN1CCC(NC(=O)[C@H]2CC[C@@H]3[C@@H](CCN3c3ncccn3)O2)CC1,5.75
9,O=C(Nc1cccnc1)[C@H]1CO[C@H]2CCN(c3ncc(F)cn3)C[C@H]2C1,8.11
10,O=C(O)c1cncc(Cc2ccc(F)cc2)c1,62.8
11,O=C(c1cnccn1)N1C[C@@H]2CCN(c3cccnc3)C[C@@H]2C1,2.96
12,Cn1cc(CN2CC[C@H]3OCC[C@@H](C(=O)Nc4cnccn4)[C@@H]3C2)cn1,-1.22
13,CC(C)NC(=O)[C@H]1C[C@@H]2[C@@H](C1)OCCN2Cc1cccs1,3.48
14,O=C(O)c1cncc(Cc2ccccc2F)c1,-0.376
15,CCOc1ccc(CCC(=O)N2CC[C@H]3C(=O)NCCO[C@H]3C2)cc1,3.45
16,CN(C)C(=O)[C@@H]1CCO[C@@H]2CCN(Cc3ccccc3)C[C@@H]21,5.88
17,Cc1ccc(C(=O)N2C[C@H]3CCC[C@@]3(COCC3CCOCC3)C2)o1,14.3
18,CN(Cc1cccnc1)C[C@H]1OC[C@@H]2CCN(c3ncccn3)C[C@@H]21,-3.09
19,COc1ccc(OC)c(C2CCN(CC(C)(C)N3CCOCC3)C2)c1 (stereo unspecified),8.29
20,NCC1Cc2cc(-c3nccc(N4CCC(O)CC4)n3)cc(F)c2O1 (stereo unspecified),33.7
21,CN(CC1CC1)c1ccc2ccc(C(=O)NC3CCCCC3)cn12,42.8
22,CN(C)CCO[C@H]1CN(C(=O)c2ccc(C#N)cc2)[C@@H]2COC[C@H]12,15.7

row,Compound,Percent Effect [%]
1,CS(=O)(=O)N1CCN(c2ccc3ccc(C(=O)NC4CC4)cn23)CC1,52.4
2,O=C1[C@@H]2CCN(Cc3ccc(F)cc3)C[C@@H]2OCCN1c1cccnc1,8.02
3,CC(=O)N1CC[C@@H]2O[C@@H](COCC(=O)N3CCCC3)CC[C@@H]21,2.63
4,O=C1[C@H]2CC[C@H](CN(Cc3nnc(C4CC4)o3)C2)N1Cc1cscn1,8
5,CS(=O)(=O)N1C[C@H]2C[C@H](C(=O)N3CCOCC3)[C@@H](C1)O2,4.85
6,Cc1ccccc1C(=O)N1CC[C@@H]2CN(c3ncccn3)CCO[C@@H]2C1,0.98
7,Cc1nc(CNC2CCCN(c3cccnn3)C2)no1 (stereo unspecified),6.55
8,CO[C@H]1[C@@H]2CC[C@H]1CN(c1nc(C)nc3ccsc13)C2,-6.52
9,CC/N=c1/c(NC(=O)C2CC2)c(O)oc2ccccc12,3.51
10,O=C(O)c1cncc(Cc2cccc(F)c2)c1,5.64
11,COCCNC(=O)c1ccc2ccc(N(C)CC3CC3)n2c1,26.4
12,CC(C)c1nc(CNC2CCCN(c3cccnn3)C2)no1 (stereo unspecified),50.6
13,CN(C)C(=O)N1CCN(c2ccc3ccc(C(=O)NC4CC4)cn23)CC1,36.9
14,O=C(NC1CC1)c1ccc2ccc(N3CCN(CC4CC4)CC3)n2c1,45.1
15,Cn1cc(C(=O)N[C@H]2CN(S(C)(=O)=O)[C@@H]3CCCO[C@H]23)cn1,4.9
16,NCC1CCN(C2CCN(c3ccc(-c4ccco4)cc3)CC2)C1 (stereo unspecified),50.6
17,O=C(c1ccsc1)N1C[C@H]2CN(Cc3cccc(F)c3)C(=O)[C@H]2C1,7.84
18,COc1ccc(OC)c(C2CC(=O)Nc3nc(N4CCOCC4)sc32)c1 (stereo unspecified),75.8
19,O=C(c1ccccn1)N1C[C@@H]2CC[C@H](C1)N(C(=O)CCc1cccs1)C2,5.02
20,COc1ccc(C(C)C)cc1C1CC(=O)NCc2nc(N(C)C)sc21 (stereo unspecified),7.85
21,CN(C)CCNC(=O)c1ccc2ccc(N(C)CC3CC3)n2c1,-9.13
22,Cc1noc(C)c1CN1C(=O)[C@H]2CC[C@@H]1CN(Cc1ccc(Cl)cc1)C2,3.17

row,Compound,Percent Effect [%]
1,CN(CC1CC1)c1ccc2ccc(C(=O)NCCc3ccccc3)cn12,51.4
2,O=C(C1CCCC1)N1C[C@@H](c2ccsc2)[C@@H]2CN(C3CCCC3)CC[C@@H]21,41.7
3,CCN(CC)c1ccc2ccc(C(=O)NC3CC3)cn12,36.8
4,CC(=O)N1CCO[C@@H]2CN(C(=O)c3ccc4ccccc4c3)CC[C@@H]2C1,-5.75
5,c1cc(CN2C[C@@H]3OCCN(CC4CCCO4)[C@@H]3C2)co1 (stereo partly specified),2.94
6,O=C(NCc1cnn2cccnc12)c1cccc(CC2CCNCC2)c1,85.5
7,O=C(CO[C@@H]1CC[C@H]2[C@H]1OCCN2Cc1ccccn1)N1CCCC1,7.53
8,CCOC(=O)[C@@H]1CN2CCNC[C@@H]2[C@H]1c1ccccc1,1.12
9,Cc1ccc(N2CC[C@H]3O[C@H](C(=O)N4CCCCO4)CC[C@H]32)nn1,-1.11
10,CCn1ncnc1C1CC(=O)NCc2nc(N3CCOCC3)sc21 (stereo unspecified),9.45
11,COc1cccn(CC(=O)N2CCCC3(CCCCC3)C2)c1=O,76.2
12,CC(C)(O)CCc1cccc(C(=O)NCc2cnn3cccnc23)c1,1.82
13,CNC(=O)[C@H]1C[C@@H]2CN(S(=O)(=O)c3cccc(C)c3)C[C@@H]2N1C,5.88
14,CCN1CCN(S(=O)(=O)N2CCc3ccccc3C2)[C@H]2CS(=O)(=O)C[C@H]21,1.32
15,Cc1cc(CN2CC[C@H]3C(=O)N(c4ccccc4)CCO[C@H]3C2)no1,7.1
16,CC(C)Cn1cncc1CNC(=O)c1cccc(CC2CCNCC2)c1,1.62
17,NCC1Cc2cccc(-c3nccc(N4CCC(O)CC4)n3)c2O1 (stereo unspecified),20.4
18,Cc1ccsc1C(=O)N1C[C@@H]2CN(Cc3ccoc3)CCO[C@@H]2C1,3.87
19,COc1cccn(CC(=O)N2CCC3(CCNCC3)C2)c1=O,10.9
20,CCOC(=O)[C@]12CCCN(Cc3ccco3)C[C@H]1CN(S(C)(=O)=O)C2,1.68
21,Cc1ccc(C(=O)N2CCO[C@H]3[C@@H](OCc4ccccn4)CC[C@@H]32)o1,5.43
22,CCCOCC1CCN(C(=O)Cn2cccc(OC)c2=O)C1 (stereo unspecified),10.3

row,Compound,Percent Effect [%]
1,CCN1C(=O)COC[C@@H]1[C@H](O)c1ccc(NC(=O)COC)cc1,-5.47
2,c1cnc(N2C[C@@H]3COC[C@]3(COCC3CCCC3)C2)nc1,14.3
3,O=C(NC1CC1)[C@@]12CCO[C@@H]1CCN(Cc1ccc3c(c1)OCO3)C2,1.11
4,COCCNC(=O)c1ccc2ccc(N3CCN(CC4CC4)CC3)n2c1,38.8
5,CSc1ncccc1C(=O)N1C[C@H]2CC[C@@H]1CN(c1ncccn1)C2,1.67
6,CC(=O)N1CCN(c2ccc3ccc(C(=O)NC4CCCC4)cn23)CC1,59.4
7,CC(=O)N1C[C@@H]2CC[C@H](C1)N(S(=O)(=O)c1ccc(F)cc1Cl)C2,3
8,O=C(C1CCOCC1)N1C[C@H]2CCC[C@@]2(COc2cccnc2)C1,12.8
9,O=C(Cn1c(=O)nc2n1C(=O)N(c1ccccc1)C2)NC1CCCCC1,6.06
10,CCOC(=O)[C@]12CCCN(Cc3nccs3)C[C@H]1CN(S(C)(=O)=O)C2,6.45
11,Cc1ccc(N2CCN(C(=O)CN3C[C@@H]4CC[C@H]3C4)CC2=O)cc1,6.47
12,CC(C)N1CCN(c2ccc3ccc(C(=O)NC4CCCC4)cn23)CC1,60.2
13,COc1cccn(CC(=O)N2CCCC3(CCOCC3)C2)c1=O,9.9
14,Cc1ccc(CN2CCC[C@]3(C(=O)O)CN(CC4CC4)C[C@@H]3C2)s1,-3.17
15,COCCN1CCN(c2ccc3ccc(C(=O)NC4CC4)cn23)CC1,35
16,O=C(C1CCC1)N1CC[C@@H]2CN(Cc3cccnc3)S(=O)(=O)[C@@H]2CC1,11.6
17,COCCN(C)C(=O)Cn1cccc(OC)c1=O,3.31
18,CC1CCN(c2ccc(C(=O)N3CCCC3c3nncn3C)cn2)CC1 (stereo unspecified),3.87

# From ChEMBL document CHEMBL3988442, “University of Dundee, Small-Polar-MMV Screening Library” (2021)
